# Test results published in paper PMC7862700, “An all-to-all approach to the identification of sequence-specific readers for epigenetic DNA modifications on cytosine”.
# Columns and labels:
# Assay in all cases: DAPPL (digital affinity profiling via proximity ligation, sequencing); 10 mM Tris-HCl pH 7.5, 50 mM NaCl, 1 mM DTT, 4% glycerol, room temperature, 30 min; GST-TFs on glutathione beads, 16-mer random dsDNA library, 0.1% formaldehyde crosslink after washing; high values mean tight binding
# FLI1 = biological target: T1, FLI1 (Homo sapiens, UniProt Q01543 1-452); conditions: protein: recombinant; tags: N-terminal GST; dsDNA, one strand shown
# T1 sequence: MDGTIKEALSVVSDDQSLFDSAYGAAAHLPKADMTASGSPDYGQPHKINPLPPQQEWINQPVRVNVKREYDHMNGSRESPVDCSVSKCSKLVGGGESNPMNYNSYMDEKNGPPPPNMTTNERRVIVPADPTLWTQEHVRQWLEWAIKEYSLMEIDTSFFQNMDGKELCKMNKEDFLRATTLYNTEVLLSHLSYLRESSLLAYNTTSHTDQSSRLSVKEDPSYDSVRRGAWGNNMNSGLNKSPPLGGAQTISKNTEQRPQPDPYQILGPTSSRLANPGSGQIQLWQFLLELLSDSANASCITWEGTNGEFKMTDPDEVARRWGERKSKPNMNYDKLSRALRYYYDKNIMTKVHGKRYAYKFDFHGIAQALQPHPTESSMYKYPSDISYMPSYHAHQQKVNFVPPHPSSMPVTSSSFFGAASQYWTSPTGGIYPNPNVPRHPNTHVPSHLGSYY
# Outline: (§1)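 After expression in yeast as GST fusions, human transcription factors were bound to glutathione beads, DNA-barcoded and mixed with a tag-only sample. The pools were incubated with 200 nmole of a 16-mer random double-stranded DNA library in Tris/NaCl/DTT/glycerol buffer (30 min, room temperature), washed and crosslinked with 0.1% formaldehyde. Proximity ligation with BsaI/T4 ligase ran for 1 h at 37 °C, before PCR amplification and sequencing on an Illumina NextSeq500. Binding signal is a hexamer's read frequency for a factor divided by its frequency for the tag-only sample.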
# ELK1 = biological target: T2, ELK1 (Homo sapiens, UniProt P19419 1-428); conditions: protein: recombinant; tags: N-terminal GST; dsDNA, one strand shown
# T2 sequence: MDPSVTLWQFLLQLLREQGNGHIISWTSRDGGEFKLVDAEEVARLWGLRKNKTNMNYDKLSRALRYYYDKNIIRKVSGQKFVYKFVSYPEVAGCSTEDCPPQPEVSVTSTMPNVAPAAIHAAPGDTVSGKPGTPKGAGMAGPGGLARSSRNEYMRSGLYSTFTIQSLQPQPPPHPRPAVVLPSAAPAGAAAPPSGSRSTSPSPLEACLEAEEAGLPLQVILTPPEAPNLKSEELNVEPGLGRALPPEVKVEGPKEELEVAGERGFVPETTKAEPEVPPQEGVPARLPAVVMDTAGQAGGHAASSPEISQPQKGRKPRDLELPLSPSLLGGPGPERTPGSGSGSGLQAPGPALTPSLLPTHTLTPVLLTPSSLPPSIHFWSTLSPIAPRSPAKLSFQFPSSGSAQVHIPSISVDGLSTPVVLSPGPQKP
# Outline: as §1
# GABPA = biological target: T3, GABPA (Homo sapiens, UniProt Q06546 1-454); conditions: protein: recombinant; tags: N-terminal GST; dsDNA, one strand shown
# T3 sequence: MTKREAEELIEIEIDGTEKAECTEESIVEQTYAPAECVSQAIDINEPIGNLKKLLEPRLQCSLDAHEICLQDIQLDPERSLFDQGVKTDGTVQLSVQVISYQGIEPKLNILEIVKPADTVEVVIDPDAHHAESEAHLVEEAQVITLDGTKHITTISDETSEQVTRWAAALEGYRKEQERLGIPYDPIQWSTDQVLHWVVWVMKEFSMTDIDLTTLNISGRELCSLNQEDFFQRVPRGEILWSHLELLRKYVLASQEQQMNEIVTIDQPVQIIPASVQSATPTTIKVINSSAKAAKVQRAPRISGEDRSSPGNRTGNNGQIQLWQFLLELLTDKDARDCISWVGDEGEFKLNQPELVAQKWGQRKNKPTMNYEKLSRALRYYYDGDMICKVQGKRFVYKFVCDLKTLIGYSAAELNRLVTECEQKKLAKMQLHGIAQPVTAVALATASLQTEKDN
# Outline: as §1
# ERG = biological target: T4, ERG (Homo sapiens, UniProt P11308 1-479); conditions: protein: recombinant; tags: N-terminal GST; dsDNA, one strand shown
# T4 sequence: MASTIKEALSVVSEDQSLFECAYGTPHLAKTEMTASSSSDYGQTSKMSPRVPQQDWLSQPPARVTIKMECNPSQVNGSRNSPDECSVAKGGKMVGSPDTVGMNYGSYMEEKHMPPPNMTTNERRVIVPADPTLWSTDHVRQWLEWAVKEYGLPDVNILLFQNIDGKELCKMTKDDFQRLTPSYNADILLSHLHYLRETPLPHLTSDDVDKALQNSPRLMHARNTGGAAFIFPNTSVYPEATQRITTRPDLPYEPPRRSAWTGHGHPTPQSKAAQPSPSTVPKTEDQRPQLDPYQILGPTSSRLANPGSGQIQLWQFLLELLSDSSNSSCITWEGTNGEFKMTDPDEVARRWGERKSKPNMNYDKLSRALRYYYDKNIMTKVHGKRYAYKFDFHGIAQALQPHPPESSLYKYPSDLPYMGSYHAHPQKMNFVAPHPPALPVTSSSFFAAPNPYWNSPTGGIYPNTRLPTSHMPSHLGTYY
# Outline: as §1
# ELF1 = ELF1 (Homo sapiens, UniProt P32519 1-619); conditions: protein: recombinant; tags: N-terminal GST; dsDNA, one strand shown
# Outline: as §1
# EHF = biological target: T5, EHF (Homo sapiens, UniProt Q9NZC4 1-300); conditions: protein: recombinant; tags: N-terminal GST; dsDNA, one strand shown
# T5 sequence: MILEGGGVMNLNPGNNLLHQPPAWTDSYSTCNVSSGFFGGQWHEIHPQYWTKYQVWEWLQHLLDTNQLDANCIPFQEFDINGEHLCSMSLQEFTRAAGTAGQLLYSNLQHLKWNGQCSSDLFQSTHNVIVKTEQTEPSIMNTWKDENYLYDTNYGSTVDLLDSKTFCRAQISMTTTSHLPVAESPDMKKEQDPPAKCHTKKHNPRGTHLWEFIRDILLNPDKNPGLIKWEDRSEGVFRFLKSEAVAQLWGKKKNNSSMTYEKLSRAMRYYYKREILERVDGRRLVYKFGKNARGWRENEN
# Outline: as §1
# SPI1 = SPI1 (Homo sapiens, UniProt P17947 1-270); conditions: protein: recombinant; tags: N-terminal GST; dsDNA, one strand shown
# Outline: as §1
# SPIB = SPIB (Homo sapiens, UniProt Q01892 1-262); conditions: protein: recombinant; tags: N-terminal GST; dsDNA, one strand shown
# Outline: as §1
# ELK3 = biological target: T6, ELK3 (Homo sapiens, UniProt P41970 1-407); conditions: protein: recombinant; tags: N-terminal GST; dsDNA, one strand shown
# T6 sequence: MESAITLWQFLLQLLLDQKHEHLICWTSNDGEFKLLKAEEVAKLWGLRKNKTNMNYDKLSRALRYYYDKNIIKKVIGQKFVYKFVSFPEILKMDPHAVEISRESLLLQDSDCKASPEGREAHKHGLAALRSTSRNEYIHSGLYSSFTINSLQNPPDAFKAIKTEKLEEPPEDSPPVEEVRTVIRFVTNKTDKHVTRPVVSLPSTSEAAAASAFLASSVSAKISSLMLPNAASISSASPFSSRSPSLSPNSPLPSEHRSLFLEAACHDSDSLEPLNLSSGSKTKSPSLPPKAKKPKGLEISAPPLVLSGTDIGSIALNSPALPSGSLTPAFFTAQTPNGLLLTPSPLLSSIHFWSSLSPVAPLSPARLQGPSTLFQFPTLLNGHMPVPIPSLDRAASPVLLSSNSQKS
# Outline: as §1
# FEV = biological target: T7, FEV (Homo sapiens, UniProt Q99581 1-238); conditions: protein: recombinant; tags: N-terminal GST; dsDNA, one strand shown
# T7 sequence: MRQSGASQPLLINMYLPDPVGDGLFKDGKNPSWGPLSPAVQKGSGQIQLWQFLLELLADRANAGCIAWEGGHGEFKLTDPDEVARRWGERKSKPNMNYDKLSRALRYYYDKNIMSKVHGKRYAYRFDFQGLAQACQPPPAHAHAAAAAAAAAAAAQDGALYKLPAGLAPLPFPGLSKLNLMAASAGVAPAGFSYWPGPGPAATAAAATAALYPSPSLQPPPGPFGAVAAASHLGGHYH
# Outline: as §1
# ETV5 = ETV5 (Homo sapiens, UniProt P41161 1-510); conditions: protein: recombinant; tags: N-terminal GST; dsDNA, one strand shown
# Outline: as §1
# HSF1 = HSF1 (Homo sapiens, UniProt Q00613 1-529); conditions: protein: recombinant; tags: N-terminal GST; chain copies: 3; dsDNA, one strand shown
# Outline: as §1
# SPIC = biological target: T8, SPIC (Homo sapiens, UniProt Q8N5J4 1-248); conditions: protein: recombinant; tags: N-terminal GST; dsDNA, one strand shown
# T8 sequence: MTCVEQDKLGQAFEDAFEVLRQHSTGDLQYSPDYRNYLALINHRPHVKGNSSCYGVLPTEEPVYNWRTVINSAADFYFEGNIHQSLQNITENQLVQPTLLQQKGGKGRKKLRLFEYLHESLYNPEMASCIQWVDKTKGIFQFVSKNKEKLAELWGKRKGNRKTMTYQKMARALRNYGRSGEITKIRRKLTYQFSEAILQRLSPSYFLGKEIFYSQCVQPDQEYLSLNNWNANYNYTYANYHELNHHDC
# Outline: as §1
# ELF4 = ELF4 (Homo sapiens, UniProt Q99607 1-663); conditions: protein: recombinant; tags: N-terminal GST; dsDNA, one strand shown
# Outline: as §1
# ELK4 = biological target: T9, ELK4 (Homo sapiens, UniProt P28324-2 1-405); conditions: protein: recombinant; tags: N-terminal GST; dsDNA, one strand shown
# T9 sequence: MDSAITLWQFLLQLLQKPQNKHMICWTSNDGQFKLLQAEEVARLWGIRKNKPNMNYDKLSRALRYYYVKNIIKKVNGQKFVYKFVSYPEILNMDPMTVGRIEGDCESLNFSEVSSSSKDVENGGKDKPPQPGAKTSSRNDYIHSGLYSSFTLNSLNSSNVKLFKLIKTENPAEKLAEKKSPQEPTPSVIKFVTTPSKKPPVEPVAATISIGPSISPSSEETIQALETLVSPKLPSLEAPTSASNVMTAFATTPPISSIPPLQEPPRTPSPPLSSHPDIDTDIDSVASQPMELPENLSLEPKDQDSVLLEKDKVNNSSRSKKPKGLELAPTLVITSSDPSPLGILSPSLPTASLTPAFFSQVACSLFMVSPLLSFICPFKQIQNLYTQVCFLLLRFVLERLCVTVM
# Outline: as §1
# ETV2 = biological target: T10, ETV2 (Homo sapiens, UniProt O00321 1-342); conditions: protein: recombinant; tags: N-terminal GST; dsDNA, one strand shown
# T10 sequence: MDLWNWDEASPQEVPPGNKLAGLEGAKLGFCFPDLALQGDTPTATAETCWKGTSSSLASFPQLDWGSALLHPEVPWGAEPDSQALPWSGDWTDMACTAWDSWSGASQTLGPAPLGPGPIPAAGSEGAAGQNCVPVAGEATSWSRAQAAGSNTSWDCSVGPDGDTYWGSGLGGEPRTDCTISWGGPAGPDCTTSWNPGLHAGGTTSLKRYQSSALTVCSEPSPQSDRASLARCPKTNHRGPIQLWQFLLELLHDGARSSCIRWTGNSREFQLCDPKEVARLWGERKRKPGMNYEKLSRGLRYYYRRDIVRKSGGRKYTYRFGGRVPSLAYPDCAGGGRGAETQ
# Outline: as §1
# ELF3 = biological target: T11, ELF3 (Homo sapiens, UniProt P78545 1-371); conditions: protein: recombinant; tags: N-terminal GST; dsDNA, one strand shown
# T11 sequence: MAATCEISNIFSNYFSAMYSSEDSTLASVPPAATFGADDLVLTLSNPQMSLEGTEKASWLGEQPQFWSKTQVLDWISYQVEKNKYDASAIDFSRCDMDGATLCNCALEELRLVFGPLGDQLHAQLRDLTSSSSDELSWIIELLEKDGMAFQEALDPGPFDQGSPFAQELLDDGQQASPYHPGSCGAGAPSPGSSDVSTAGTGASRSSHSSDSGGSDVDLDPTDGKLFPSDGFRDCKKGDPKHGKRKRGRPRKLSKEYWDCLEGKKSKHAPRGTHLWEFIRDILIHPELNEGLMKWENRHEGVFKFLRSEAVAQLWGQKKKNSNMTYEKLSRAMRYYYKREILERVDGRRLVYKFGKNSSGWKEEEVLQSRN
# Outline: as §1
# CRX = CRX (Homo sapiens, UniProt O43186 1-299); conditions: protein: recombinant; tags: N-terminal GST; dsDNA, one strand shown
# Outline: as §1
# ETV1 = ETV1 (Homo sapiens, UniProt P50549 1-477); conditions: protein: recombinant; tags: N-terminal GST; dsDNA, one strand shown
# Outline: as §1
# Sequence of ETV5 (P41161 whole entry): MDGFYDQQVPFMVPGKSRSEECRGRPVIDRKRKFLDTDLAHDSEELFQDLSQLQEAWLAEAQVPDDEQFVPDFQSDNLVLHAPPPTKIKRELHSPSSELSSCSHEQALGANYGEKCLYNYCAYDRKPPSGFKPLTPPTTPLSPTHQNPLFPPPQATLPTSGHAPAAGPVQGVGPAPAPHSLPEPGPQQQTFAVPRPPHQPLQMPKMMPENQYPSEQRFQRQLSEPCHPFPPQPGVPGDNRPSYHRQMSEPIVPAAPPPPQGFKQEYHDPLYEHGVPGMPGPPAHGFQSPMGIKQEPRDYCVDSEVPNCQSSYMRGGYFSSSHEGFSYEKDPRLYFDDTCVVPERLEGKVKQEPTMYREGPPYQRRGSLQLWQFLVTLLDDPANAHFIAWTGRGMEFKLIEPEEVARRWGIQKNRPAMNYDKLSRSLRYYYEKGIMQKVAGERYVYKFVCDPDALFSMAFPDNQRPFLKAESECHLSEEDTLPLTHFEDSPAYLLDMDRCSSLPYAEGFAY
# Sequence of ETV1 (P50549 whole entry): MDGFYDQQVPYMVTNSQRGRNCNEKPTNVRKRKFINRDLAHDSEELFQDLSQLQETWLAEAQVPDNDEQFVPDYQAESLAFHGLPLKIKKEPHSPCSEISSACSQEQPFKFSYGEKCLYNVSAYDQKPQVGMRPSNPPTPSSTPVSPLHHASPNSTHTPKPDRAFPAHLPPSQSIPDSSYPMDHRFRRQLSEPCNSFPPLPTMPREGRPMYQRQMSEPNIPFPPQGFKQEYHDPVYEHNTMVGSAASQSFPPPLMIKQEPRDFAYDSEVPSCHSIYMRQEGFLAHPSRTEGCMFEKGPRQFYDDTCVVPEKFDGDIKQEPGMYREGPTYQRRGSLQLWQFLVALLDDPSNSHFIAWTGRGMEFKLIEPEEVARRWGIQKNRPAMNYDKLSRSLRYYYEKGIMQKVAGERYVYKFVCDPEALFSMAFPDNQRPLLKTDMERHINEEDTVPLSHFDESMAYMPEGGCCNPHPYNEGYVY
# Sequence of ELF1 (P32519 whole entry): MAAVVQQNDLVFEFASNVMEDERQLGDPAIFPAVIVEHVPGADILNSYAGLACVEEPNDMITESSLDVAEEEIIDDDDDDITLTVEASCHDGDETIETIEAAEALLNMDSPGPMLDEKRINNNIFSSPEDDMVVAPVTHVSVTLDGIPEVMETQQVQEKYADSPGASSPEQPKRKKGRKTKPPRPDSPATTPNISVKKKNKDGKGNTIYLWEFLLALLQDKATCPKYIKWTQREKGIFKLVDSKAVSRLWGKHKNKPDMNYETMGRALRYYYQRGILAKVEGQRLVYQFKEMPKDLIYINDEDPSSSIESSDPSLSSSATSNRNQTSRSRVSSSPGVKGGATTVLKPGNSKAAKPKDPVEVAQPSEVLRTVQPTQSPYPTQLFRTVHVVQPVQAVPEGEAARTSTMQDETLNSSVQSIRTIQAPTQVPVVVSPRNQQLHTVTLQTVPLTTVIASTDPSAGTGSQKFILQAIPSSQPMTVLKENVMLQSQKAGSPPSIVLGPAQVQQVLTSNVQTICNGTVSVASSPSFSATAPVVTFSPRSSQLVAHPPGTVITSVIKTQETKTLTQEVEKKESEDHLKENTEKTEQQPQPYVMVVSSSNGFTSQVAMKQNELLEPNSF
# Sequence of SPIB (Q01892 whole entry): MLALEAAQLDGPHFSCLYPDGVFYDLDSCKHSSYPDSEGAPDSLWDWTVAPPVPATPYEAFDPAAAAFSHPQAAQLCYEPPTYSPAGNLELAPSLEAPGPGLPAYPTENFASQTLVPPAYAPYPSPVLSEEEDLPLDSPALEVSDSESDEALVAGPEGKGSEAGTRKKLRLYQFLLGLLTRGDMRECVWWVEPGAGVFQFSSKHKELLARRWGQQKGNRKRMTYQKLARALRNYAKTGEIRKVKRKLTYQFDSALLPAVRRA
# Sequence of ELF4 (Q99607 whole entry): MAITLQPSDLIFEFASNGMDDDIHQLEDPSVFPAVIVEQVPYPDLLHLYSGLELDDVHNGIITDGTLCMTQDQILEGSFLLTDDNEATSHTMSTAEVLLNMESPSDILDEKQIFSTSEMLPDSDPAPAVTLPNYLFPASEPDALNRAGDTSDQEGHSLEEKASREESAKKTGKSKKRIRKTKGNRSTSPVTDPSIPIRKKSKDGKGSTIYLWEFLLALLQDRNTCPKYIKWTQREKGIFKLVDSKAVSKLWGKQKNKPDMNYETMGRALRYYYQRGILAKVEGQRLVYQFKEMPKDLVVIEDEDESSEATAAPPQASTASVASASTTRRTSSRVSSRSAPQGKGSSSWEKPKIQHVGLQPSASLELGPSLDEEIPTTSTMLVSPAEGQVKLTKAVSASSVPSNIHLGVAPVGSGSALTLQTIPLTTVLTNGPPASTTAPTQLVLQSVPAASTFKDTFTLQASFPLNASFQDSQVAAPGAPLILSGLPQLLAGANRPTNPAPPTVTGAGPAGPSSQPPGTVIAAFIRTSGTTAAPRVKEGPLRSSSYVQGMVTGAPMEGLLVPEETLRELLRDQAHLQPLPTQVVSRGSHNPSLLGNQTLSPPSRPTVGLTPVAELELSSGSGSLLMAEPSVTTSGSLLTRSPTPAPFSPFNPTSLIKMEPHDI
# Sequence of CRX (O43186 whole entry): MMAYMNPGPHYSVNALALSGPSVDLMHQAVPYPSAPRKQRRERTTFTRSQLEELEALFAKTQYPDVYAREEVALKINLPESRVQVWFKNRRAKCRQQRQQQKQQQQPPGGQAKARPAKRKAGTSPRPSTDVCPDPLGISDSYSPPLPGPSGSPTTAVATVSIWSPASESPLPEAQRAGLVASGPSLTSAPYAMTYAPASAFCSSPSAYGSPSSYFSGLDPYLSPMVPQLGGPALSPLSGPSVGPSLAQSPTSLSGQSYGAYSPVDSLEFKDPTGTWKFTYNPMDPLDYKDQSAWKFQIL
# Sequence of HSF1 (Q00613 whole entry): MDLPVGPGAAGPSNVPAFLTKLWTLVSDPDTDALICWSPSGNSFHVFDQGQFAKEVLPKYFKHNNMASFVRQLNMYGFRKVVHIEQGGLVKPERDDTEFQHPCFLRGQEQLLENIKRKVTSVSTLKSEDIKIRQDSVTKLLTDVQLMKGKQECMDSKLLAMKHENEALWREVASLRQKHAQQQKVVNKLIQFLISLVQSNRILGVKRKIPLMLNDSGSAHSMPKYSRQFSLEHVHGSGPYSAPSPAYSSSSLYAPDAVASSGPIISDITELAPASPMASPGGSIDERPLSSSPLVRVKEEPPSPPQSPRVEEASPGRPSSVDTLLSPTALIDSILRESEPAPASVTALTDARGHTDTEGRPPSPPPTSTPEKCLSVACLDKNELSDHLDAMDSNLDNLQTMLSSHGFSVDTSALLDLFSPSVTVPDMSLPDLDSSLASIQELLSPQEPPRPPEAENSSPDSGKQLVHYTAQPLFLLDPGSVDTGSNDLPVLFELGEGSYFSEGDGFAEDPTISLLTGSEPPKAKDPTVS
sequence,measurement,setting,value
AATTTT,binding signal,FLI1,"1.24 fold enrichment (6-mer frequency, TF over GST control)"
same,binding signal,ELK1,"1.26 fold enrichment (6-mer frequency, TF over GST control)"
same,binding signal,GABPA,"1.27 fold enrichment (6-mer frequency, TF over GST control)"
same,binding signal,ERG,"1.21 fold enrichment (6-mer frequency, TF over GST control)"
same,binding signal,ELF1,"1.22 fold enrichment (6-mer frequency, TF over GST control)"
same,binding signal,EHF,"1.3 fold enrichment (6-mer frequency, TF over GST control)"
same,binding signal,SPI1,"1.3 fold enrichment (6-mer frequency, TF over GST control)"
same,binding signal,SPIB,"1.26 fold enrichment (6-mer frequency, TF over GST control)"
same,binding signal,ELK3,"1.19 fold enrichment (6-mer frequency, TF over GST control)"
same,binding signal,FEV,"1.22 fold enrichment (6-mer frequency, TF over GST control)"
same,binding signal,ETV5,"1.29 fold enrichment (6-mer frequency, TF over GST control)"
same,binding signal,HSF1,"1.51 fold enrichment (6-mer frequency, TF over GST control)"
same,binding signal,SPIC,"1.17 fold enrichment (6-mer frequency, TF over GST control)"
same,binding signal,ELF4,"1.32 fold enrichment (6-mer frequency, TF over GST control)"
same,binding signal,ELK4,"1.3 fold enrichment (6-mer frequency, TF over GST control)"
same,binding signal,ETV2,"1.46 fold enrichment (6-mer frequency, TF over GST control)"
same,binding signal,ELF3,"1.41 fold enrichment (6-mer frequency, TF over GST control)"
same,binding signal,CRX,"1.29 fold enrichment (6-mer frequency, TF over GST control)"
same,binding signal,ETV1,"1.23 fold enrichment (6-mer frequency, TF over GST control)"
